Assay outcomes (PubChem BioAssay)
Cav32 inh: inhibitors of human Cav3.2 T-type calcium channel. O95180. hit rate 4% among 100,000. Cav3.2-expressing cells, Fluo-4 calcium fluorescence FDSS; active compounds read low. B-score at 10 µM;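 active = single-dose well whose peak fluorescence ratio is a statistical outlier from its plate by either plate-standardised score or position-corrected B-score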
M1 ag: agonists of M1 muscarinic receptor; CHO-M1 cells, Fluo-4 calcium fluorescence, agonist mode; active compounds read high; B-score at 10 µM; hit rate 3% among 64,000; AID 626;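 active = fluorescence rise, raw or as B-score row- and column-corrected plate score, outside the 99.7% band of its plate's samples, either direction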
M1 antag: antagonists of rat M1 muscarinic receptor | P08482 | CHO-M1 cells, Fluo-4 calcium, ACh EC80 antagonist mode; active compounds read low | hit rate 3.4% among 64,000 | B-score at 10 µM;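 active = calcium fluorescence response, raw or row-and-column corrected B-score, differing from the plate sample mean either way at a set confidence level, mostly lower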
Target sequence (P08482 whole entry, looked up): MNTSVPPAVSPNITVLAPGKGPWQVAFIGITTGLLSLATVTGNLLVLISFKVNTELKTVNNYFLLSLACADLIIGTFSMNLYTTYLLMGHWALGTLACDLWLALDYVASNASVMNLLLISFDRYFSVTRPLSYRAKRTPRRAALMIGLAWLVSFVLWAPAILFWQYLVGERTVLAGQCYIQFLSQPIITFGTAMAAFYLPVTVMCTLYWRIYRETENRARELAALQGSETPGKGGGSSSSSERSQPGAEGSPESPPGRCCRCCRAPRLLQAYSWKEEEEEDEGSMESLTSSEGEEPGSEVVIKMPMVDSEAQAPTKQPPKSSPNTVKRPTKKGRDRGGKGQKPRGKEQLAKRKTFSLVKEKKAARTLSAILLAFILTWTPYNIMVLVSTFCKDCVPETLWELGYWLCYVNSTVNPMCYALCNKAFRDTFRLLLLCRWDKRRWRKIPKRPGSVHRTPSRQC
PLAP activator: human PLAP activation | P05187 | purified PLAP enzyme, luminescent substrate read-out; active compounds read high | activation fold at 20 µM | hit rate 1.2% among 96,000 | AID 696; in the data active = activation fold above about 2
Large screens that a line does not name were inactive. Hits are enriched below; roughly 7.6% of the tested compounds scored in any of these assays.

CCc1nnc(NC(=O)CN2CCC(O)(c3ccccc3OC)CC2)s1	none
c1csc(-c2csc3ncnc(NCCCN4CCOCC4)c23)c1	M1 ag 2
COc1ccc(C2C(Oc3ccccc3C)C(=O)N2Cc2ccc(F)cc2)cc1OC (centres undefined)	Cav32 inh -4.7 (no result: M1 ag, M1 antag)
O=C(OCC(=O)N1CCN(c2ccccc2)CC1)c1ccccn1	none
Cn1c(SCC(=O)NCc2ccccc2)nnc1C1CC1	none
COc1ccc(Nc2ncc(C(=O)N3CCN(c4ccc(F)cc4)CC3)c3ccccc23)cc1	Cav32 inh -5.9 (no result: M1 ag, M1 antag)
Cc1nn(Cc2ccc(Cl)cc2Cl)c(C)c1NC(=O)c1sc2ccccc2c1Cl	none (no result: M1 ag, M1 antag)
COc1ccc(S(=O)(=O)NCCSCc2ccccc2C)cc1Br	Cav32 inh -4.9 (no result: M1 ag, M1 antag)
O=C(NCc1ccc(C(F)(F)F)cc1)C1CC(c2cccc(F)c2)=NO1 (centres undefined)	Cav32 inh -2.7 (no result: M1 ag, M1 antag, PLAP activator)
COc1ccc(-c2csc(NC(=O)C3CCCCN3S(=O)(=O)c3ccccc3)n2)cc1 (centres undefined)	Cav32 inh -6.2 (no result: M1 ag, M1 antag)
CC1CC(C)CN(CCCNC(=O)COc2cc(=O)n(C)c3ccccc23)C1 (centres undefined)	none (no result: PLAP activator)
O=C(Cc1cccs1)N(Cc1ccco1)C1(C(=O)NC2CCCC2)CCCCC1	Cav32 inh -5.2
CCOC(=O)N1CCN(C(=O)c2cc(Cl)c(Cl)cc2C(=O)O)CC1	M1 ag 4.6
CCOC(=O)c1cc2c(C)n(-c3ccc(C)cc3)c(C)c2ccc1=O	Cav32 inh -7.4 (no result: M1 ag, M1 antag)
Clc1ccc(-c2n[nH]c3c2CCC3)cc1Cl	none (no result: M1 ag, M1 antag)
CC1CC1C(=O)Nc1nc(-c2ccccc2)cs1 (centres undefined)	Cav32 inh -4 (no result: M1 ag, M1 antag)
Cc1ccc(CNC(=O)C(C)OC(=O)c2cccs2)cc1 (centres undefined)	none (no result: M1 ag, M1 antag)
O=C(NC1CCCC1)C(c1ccccc1)N(Cc1ccc2c(c1)OCO2)C(=O)Cc1cccs1 (centres undefined)	Cav32 inh -5.9 (no result: M1 ag, M1 antag, PLAP activator)
COC(=O)C(NC(=O)c1ccc(C)cc1)(Nc1cccc(C)n1)C(F)(F)F (centres undefined)	Cav32 inh -4.6 (no result: M1 ag, M1 antag, PLAP activator)
O=C(N/N=C/c1cc([N+](=O)[O-])ccc1N1CCNCC1)c1ccc([N+](=O)[O-])cc1	none (no result: M1 ag, M1 antag)
COc1ccc2c(c1)c(=O)c(C(=O)c1ccccc1)cn2Cc1ccc(C)cc1	Cav32 inh -5.5 (no result: M1 ag, M1 antag, PLAP activator)
Cc1ccc(Cn2c(=O)n(Cc3ccco3)c(=O)c3ccccc32)cc1	none (no result: Cav32 inh, PLAP activator)
CC(NC(=O)Cc1ccc(F)cc1)C(c1cccs1)N1CCN(C)CC1 (centres undefined)	none (no result: PLAP activator)
O=C(Oc1ccc(OC(=O)c2ccncc2)cc1)c1ccncc1	none (no result: Cav32 inh, PLAP activator)
COc1ccc2c(c1)c(=O)c(Br)c(C)n2Cc1ccccc1	none
Cc1cccc(C)c1OCc1nnc(SCC(=O)NCCc2ccccc2)o1	Cav32 inh -5.7 (no result: PLAP activator)
CCn1cc(S(=O)(=O)CC(=O)NC2CCCCC2)c2ccccc21	M1 antag 3.2
CCOC(=O)c1c(C)nc2sc(C(=O)Nc3ccc(OC)cc3)c(N)c2c1-c1ccc(OC)cc1	Cav32 inh -4.8 (no result: M1 ag, M1 antag)
COc1cccc2c1OC[C@@H](CO)[C@H]2N(C)C(=O)Nc1ccc(Cl)cc1Cl	none (no result: Cav32 inh, M1 ag, M1 antag)
O=C(NCc1ccco1)c1cc(-c2ccncc2)nc2ccccc12	Cav32 inh -5.8
Cc1ccc(-c2ccc(/C=N/c3ncn[nH]3)o2)cc1Cl	Cav32 inh -6.7
CCOC(=O)c1cc2c(=O)n3ccccc3nc2n(CCOC)c1=NC(=O)C(C)(C)C	none (no result: M1 ag, M1 antag)
Cc1cc(C)cc(-n2nnc(C(=O)NCc3ccccc3)c2N)c1	none
O=C(Cn1c(=O)n(Cc2ccco2)c(=O)c2c3c(sc21)CCCCC3)c1ccccc1	none (no result: M1 ag, M1 antag)
CCOc1nc(NC2CCCCC2)nc(NC(C)(C)C)n1	Cav32 inh -5.3 (no result: M1 ag, M1 antag, PLAP activator)
c1ccc2c(-c3nc(C4CCCCC4)no3)cc(-c3ccncc3)nc2c1	none
CC(C)CCNC(=O)[C@H](CSCc1ccccc1)N1Cc2ccccc2C1=O	Cav32 inh -3.8 (no result: M1 ag, M1 antag, PLAP activator)
CCOC(=O)N1CCN(CCC(=O)c2ccc(Cl)cc2)CC1	M1 ag 3.4, M1 antag -0.81
CCC(CC)C(=O)NCCc1cc2cc(C)c(C)cc2[nH]c1=O	none (no result: Cav32 inh)
Cc1cc(NC(=O)COC(=O)COc2ccc3c(c2)CCC3)no1	none
CC1CCN(S(=O)(=O)c2ccc(NC(=O)Cc3ccccc3)cc2)CC1	Cav32 inh -5.9 (no result: M1 ag, M1 antag)
Cc1ccccc1CN(c1ccc(C(=O)Nc2ccccc2C(=O)N2CCCC2)cc1)S(C)(=O)=O	PLAP activator 2 (no result: Cav32 inh, M1 ag, M1 antag)
CCC(SC1=N/C(=C/c2ccccc2OC)C(=O)N1c1ccccc1)C(=O)Nc1cc(C)on1 (centres undefined)	Cav32 inh -4.8 (no result: M1 ag, M1 antag)
Cc1ccccc1OCCCC(=O)Nc1ccc(N2CCOCC2)cc1	none
CCC(Oc1nc2ccccc2nc1-c1ccccc1NC(C)=O)C(=O)c1ccccc1 (centres undefined)	none (no result: M1 ag, M1 antag)
CCc1ccc(CNC(=O)C(=O)NCCc2ccc(OC)c(OC)c2)cc1	Cav32 inh -5.3 (no result: M1 ag, M1 antag, PLAP activator)
CCC(=O)NC(C)C(c1cccs1)N1CCN(Cc2ccccc2)CC1 (centres undefined)	none (no result: M1 ag, M1 antag)
Clc1ccccc1CSc1ncccn1	none
O=C(Nc1ccc2oc(=O)ccc2c1)c1cccnc1Cl	none (no result: M1 ag, M1 antag)
C=CCn1c(SCn2nnc3ccccc3c2=O)nnc1C1CCCCC1	none
CCN(CC)CCNc1nc2c(c(=O)[nH]c(=O)n2C)n1CC(O)COc1ccc(Cl)cc1Cl (centres undefined)	PLAP activator 2
Cc1ccc(CNC(=O)c2nnn(-c3cccc(C)c3)c2N)cc1	Cav32 inh -5.4
CSc1nc2ccc(NS(=O)(=O)c3ccc(Cl)s3)cc2s1	Cav32 inh -5.6
COCC(C)n1c(C)cc(C(=O)COC(=O)c2oc3ccccc3c2C)c1C (centres undefined)	Cav32 inh -5.8
COC(=O)c1ccc(Cn2cnc3c(sc4nc(N5CCOCC5)c5c(c43)CCCC5)c2=O)o1	none
Cc1cc(=O)oc2cc(NC(=O)CCC(=O)O)ccc12	none (no result: M1 ag, M1 antag)
O=C(/C=C/c1c(Cl)cccc1Cl)N1CCN(c2ncccn2)CC1	Cav32 inh -4.3 (no result: M1 ag, M1 antag)
COCc1c(C(=O)N2CCN(c3ccc(C(F)(F)F)cn3)CC2)oc2ccccc12	Cav32 inh -4.7 (no result: M1 ag, M1 antag)
CCCCN(CCCC)C(=O)/C=C/c1cccc([N+](=O)[O-])c1	Cav32 inh -6 (no result: M1 ag, M1 antag)
CCOC(=O)Cc1csc(NC(=O)COc2ccc3ccccc3c2)n1	Cav32 inh -10 (no result: M1 ag, M1 antag)
CCCOc1ccc(N2C(=O)CC(N(CCc3ccc(OC)cc3)C(=O)c3cccc(F)c3)C2=O)cc1 (centres undefined)	Cav32 inh -4.6 (no result: M1 ag, M1 antag)
CCCCN(CCCC)CCCNC(=O)C12CN(Cc3ccccc3)CC1C(c1cccc([N+](=O)[O-])c1)=NO2 (centres undefined)	Cav32 inh -3.2 (no result: M1 ag, M1 antag)
